Experimental data reported in the supplement of paper PMC9262897, “Low-cost anti-mycobacterial drug discovery using engineered E. coli” (Nature Communications, 2022).
Structures can show the parent of a compound that is named as a salt. ± gives the standard deviation of the averaged measurements.

system: E. coli TESEC Mtb DapB; experiment: growth (OD600 after 10 h); higher = more growth (less inhibition); conditions: arabinose induction (level): High; compound 0.1 mM; raw OD600 reference: median of DMSO wells […], cell-free background 0.041
Method: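 TESEC E. coli strains in which the native enzyme is deleted and replaced by arabinose-inducible Mtb Asd, DapB, CysH or TrpD, each grown in its selective medium. Strains were screened against the Prestwick library at 0.1 mM and 1% DMSO in 384-well format at low and high arabinose induction. Growth is read as OD600 after 10 h in triplicate.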

Row | Compound | growth
1 | C=CCC1(CC(C)C)C(=O)NC(=O)NC1=O [Butalbital] | 0.218 ± 0.021
2 | COc1ccc(Cc2nccc3cc(OC)c(OC)cc23)cc1OC [Papaverine hydrochloride] | 0.148 ± 0.0024
3 | O=c1[nH]c2ccccc2n1CCCN1CCC(n2c(=O)[nH]c3cc(Cl)ccc32)CC1 [Domperidone] | 0.137 ± 0.005
4 | COc1cc2c(cc1OC)C(C)NCC2 (stereo not given) | 0.212 ± 0.013
5 | CN1CCC2(C)c3cc(O)ccc3N(C)C12 (single isomer, unassigned; (-)) [(-)-Eseroline fumarate salt] | 0.197 ± 0.0051
6 | C[C@]12N[C@H](Cc3ccccc31)c1ccccc12 [Dizocilpine maleate] | 0.179 ± 0.019
7 | C[C@]12CC[C@@H]3c4ccc(OC(=O)N(CCCl)CCCl)cc4CC[C@H]3[C@@H]1CC[C@@H]2O [Estramustine] | 0.173 ± 0.0048
8 | O=[N+]([O-])O[C@H]1CO[C@H]2[C@@H]1OC[C@H]2O[N+](=O)[O-] [Isosorbide dinitrate] | 0.213 ± 0.012
9 | C#C[C@]1(O)CC[C@H]2[C@@H]3CCC4=CC(=O)CCC4=C3C=C[C@@]21CC [Gestrinone] | 0.179 ± 0.015
10 | CC(NC(C)(C)C)C(=O)c1cccc(Cl)c1 (stereo not given) [Bupropion hydrochloride] | 0.202 ± 0.0039
11 | CCC1(c2ccc(N)cc2)CCC(=O)NC1=O (stereo not given) [Glutethimide, para-amino] | 0.189 ± 0.0071
12 | CN[C@@H]1[C@@H](O)[C@@H](O[C@@H]2[C@@H](O)[C@H](O[C@H]3O[C@H](CN)CC[C@H]3N)[C@@H](N)C[C@H]2N)OC[C@]1(C)O.CN[C@@H]1[C@@H](O)[C@@H](O[C@@H]2[C@@H](O)[C@H](O[C@H]3O[C@H]([C@@H](C)N)CC[C@H]3N)[C@@H](N)C[C@H]2N)OC[C@]1(C)O.CN[C@@H]1[C@@H](O)[C@@H](O[C@@H]2[C@@H](O)[C@H](O[C@H]3O[C@H]([C@@H](C)NC)CC[C@H]3N)[C@@H](N)C[C@H]2N)OC[C@]1(C)O [Gentamicine sulfate] | 0.21 ± 0.067
13 | CCN[C@@H](C)Cc1cccc(C(F)(F)F)c1 [Dexfenfluramine hydrochloride] | 0.189 ± 0.0055
14 | CC(=O)O[C@H]1C[C@@H]2CC[C@@H]3[C@H](CC[C@@]4(C)[C@H]3C[C@H]([N+]3(C)CCCCC3)[C@@H]4OC(C)=O)[C@@]2(C)C[C@@H]1[N+]1(C)CCCCC1 [Pancuronium bromide] | 0.191 ± 0.026
15 | C[C@H](N)[C@H](O)c1ccc(O)c(O)c1 [Levonordefrin] | 0.167 ± 0.003
16 | C[C@]12CCC(=O)C=C1C=C[C@@H]1[C@@H]2CC[C@@]2(C)[C@H]1CC[C@@]2(O)CCC(=O)O [Canrenoic acid potassium salt] | 0.196 ± 0.012
17 | C#CCN(C)[C@H](C)Cc1ccccc1 [Selegiline hydrochloride] | 0.222 ± 0.018
18 | O=c1[nH]c2ccccc2n1C1CCN(CCCC(c2ccc(F)cc2)c2ccc(F)cc2)CC1 [Pimozide] | 0.186 ± 0.015
19 | CCC(=O)O[C@@](Cc1ccccc1)(c1ccccc1)[C@@H](C)CN(C)C [Levopropoxyphene napsylate] | 0.175 ± 0.026
20 | CC[C@@]1(O)C(=O)OCc2c1cc1n(c2=O)Cc2cc3ccccc3nc2-1 [Camptothecine (S,+)] | 0.199 ± 0.01

same assay, conditions: arabinose induction (level): Low; compound 0.1 mM; raw OD600 reference: median of DMSO wells 0.227, cell-free background 0.041

Row | Compound | growth
21 | C=CCC1(CC(C)C)C(=O)NC(=O)NC1=O [Butalbital] | 0.24 ± 0.015
22 | COc1ccc(Cc2nccc3cc(OC)c(OC)cc23)cc1OC [Papaverine hydrochloride] | 0.161 ± 0.0073
23 | O=c1[nH]c2ccccc2n1CCCN1CCC(n2c(=O)[nH]c3cc(Cl)ccc32)CC1 [Domperidone] | 0.152 ± 0.0037
24 | COc1cc2c(cc1OC)C(C)NCC2 (stereo not given) | 0.232 ± 0.0067
25 | CN1CCC2(C)c3cc(O)ccc3N(C)C12 (single isomer, unassigned; (-)) [(-)-Eseroline fumarate salt] | 0.209 ± 0.034
26 | C[C@]12N[C@H](Cc3ccccc31)c1ccccc12 [Dizocilpine maleate] | 0.18 ± 0.012
27 | C[C@]12CC[C@@H]3c4ccc(OC(=O)N(CCCl)CCCl)cc4CC[C@H]3[C@@H]1CC[C@@H]2O [Estramustine] | 0.187 ± 0.015
28 | O=[N+]([O-])O[C@H]1CO[C@H]2[C@@H]1OC[C@H]2O[N+](=O)[O-] [Isosorbide dinitrate] | 0.27 ± 0.03
29 | C#C[C@]1(O)CC[C@H]2[C@@H]3CCC4=CC(=O)CCC4=C3C=C[C@@]21CC [Gestrinone] | 0.212 ± 0.013
30 | CC(NC(C)(C)C)C(=O)c1cccc(Cl)c1 (stereo not given) [Bupropion hydrochloride] | 0.261 ± 0.086
31 | CCC1(c2ccc(N)cc2)CCC(=O)NC1=O (stereo not given) [Glutethimide, para-amino] | 0.226 ± 0.041
32 | CN[C@@H]1[C@@H](O)[C@@H](O[C@@H]2[C@@H](O)[C@H](O[C@H]3O[C@H](CN)CC[C@H]3N)[C@@H](N)C[C@H]2N)OC[C@]1(C)O.CN[C@@H]1[C@@H](O)[C@@H](O[C@@H]2[C@@H](O)[C@H](O[C@H]3O[C@H]([C@@H](C)N)CC[C@H]3N)[C@@H](N)C[C@H]2N)OC[C@]1(C)O.CN[C@@H]1[C@@H](O)[C@@H](O[C@@H]2[C@@H](O)[C@H](O[C@H]3O[C@H]([C@@H](C)NC)CC[C@H]3N)[C@@H](N)C[C@H]2N)OC[C@]1(C)O [Gentamicine sulfate] | 0.112 ± 0.0046
33 | CCN[C@@H](C)Cc1cccc(C(F)(F)F)c1 [Dexfenfluramine hydrochloride] | 0.246 ± 0.0058
34 | CC(=O)O[C@H]1C[C@@H]2CC[C@@H]3[C@H](CC[C@@]4(C)[C@H]3C[C@H]([N+]3(C)CCCCC3)[C@@H]4OC(C)=O)[C@@]2(C)C[C@@H]1[N+]1(C)CCCCC1 [Pancuronium bromide] | 0.203 ± 0.055
35 | C[C@H](N)[C@H](O)c1ccc(O)c(O)c1 [Levonordefrin] | 0.176 ± 0.043
36 | C[C@]12CCC(=O)C=C1C=C[C@@H]1[C@@H]2CC[C@@]2(C)[C@H]1CC[C@@]2(O)CCC(=O)O [Canrenoic acid potassium salt] | 0.211 ± 0.031
37 | C#CCN(C)[C@H](C)Cc1ccccc1 [Selegiline hydrochloride] | 0.219 ± 0.0087
38 | O=c1[nH]c2ccccc2n1C1CCN(CCCC(c2ccc(F)cc2)c2ccc(F)cc2)CC1 [Pimozide] | 0.227 ± 0.035
39 | CCC(=O)O[C@@](Cc1ccccc1)(c1ccccc1)[C@@H](C)CN(C)C [Levopropoxyphene napsylate] | 0.205 ± 0.011
40 | CC[C@@]1(O)C(=O)OCc2c1cc1n(c2=O)Cc2cc3ccccc3nc2-1 [Camptothecine (S,+)] | 0.228 ± 0.039
